Molecules are shown by their SMILES.

Assay [1] has as its target T1, Aspartate--tRNA(Asp/Asn) ligase (Mycobacterium tuberculosis (strain ATCC 25618 / H37Rv)) (UniProt P9WFW3). Note: in the data most compounds retested in dose-response had high values.
T1 sequence (whole entry): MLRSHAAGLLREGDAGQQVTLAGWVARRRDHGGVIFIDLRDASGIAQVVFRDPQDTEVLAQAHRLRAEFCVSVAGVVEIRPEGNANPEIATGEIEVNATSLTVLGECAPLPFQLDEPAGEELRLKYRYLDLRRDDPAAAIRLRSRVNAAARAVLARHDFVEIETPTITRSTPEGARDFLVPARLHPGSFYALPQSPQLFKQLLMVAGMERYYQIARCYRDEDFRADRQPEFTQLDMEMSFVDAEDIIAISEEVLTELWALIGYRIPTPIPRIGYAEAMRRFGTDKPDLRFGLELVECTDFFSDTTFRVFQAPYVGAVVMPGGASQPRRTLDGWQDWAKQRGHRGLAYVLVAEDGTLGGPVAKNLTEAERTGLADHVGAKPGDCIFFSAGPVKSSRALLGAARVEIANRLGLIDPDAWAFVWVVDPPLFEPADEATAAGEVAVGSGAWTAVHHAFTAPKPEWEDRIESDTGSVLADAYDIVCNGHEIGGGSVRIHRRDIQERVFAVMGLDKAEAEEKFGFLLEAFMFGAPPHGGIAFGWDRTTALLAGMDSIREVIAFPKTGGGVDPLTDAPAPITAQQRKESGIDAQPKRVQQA
In words: Assay for Asp RNA synthetase-1 from Mycobacterium tuberculosis. The class given is functional. Further details: scale not given: direction of the effect not stated beside the values. The conditions noted are these: 30 µM.

For assay [2], the target named is Shiga toxin 2 (Escherichia coli O157:H7) (UniProt P09385+P09386). In words: E. coli 0.157:H7 Shiga Toxin SOP - stx2 screening assay. The class given is functional. More on the design: scale not given: direction of the effect not stated beside the values. The conditions noted are these: 30 µM.

Turning to `CCc1ccc(C(=O)Nc2ccc(CC3CC(=O)NC3=O)cc2)cc1` (configuration not stated), the figures for the Percent Effect in assay [1] and in assay [2] were 7.7% and -36.3%, respectively.

For the compound `CCN(CC)c1ccc(NS(=O)(=O)c2cncc(F)c2)cn1`, the Percent Effect in assay [1] is 1.66%; in assay [2], -27.3%.

On to `CCN(C(=O)Nc1cccnc1OC)C1CC1`, for which the Percent Effect was -1.21% in assay [1] and -24.9% in assay [2].

On to `Cc1cc(C)c2nc(CN3CCOC(CCO)C3)cc(O)c2c1` (configuration not stated), for which the Percent Effect in assay [1] was -0.725%; in assay [2], -15.7%.

In the case of `COc1ccccc1CC(=O)N1CCCC(n2nc(C)cc2C)C1` (configuration not stated), the figures for the Percent Effect in assay [1] and in assay [2] were -1.4% and 10.9%, respectively.

On to `COc1cccc(OCC2CCCN(C3CCN(C(C)=O)CC3)C2)c1` (configuration not stated), for which the Percent Effect in assay [1] is 4.72%; in assay [2] it was -0.97%.

On to `c1cnc(-c2cnc(N3CCSCC3)nc2C2CC2)cn1`, for which the Percent Effect in assay [1] was 1.07%; in assay [2], 4.88%.

Regarding `CCS(=O)(=O)NCCNC(=O)c1cc(Cl)c2c(c1)OCCCO2`, the Percent Effect in assay [1] was 5.01%; in assay [2], -2.3%.

In the case of `Cc1cc(CN(C)C(=O)c2cccc(N3CCCC3=O)c2)no1`, the Percent Effect was 4.48% in assay [1] and -12.4% in assay [2].

For the compound `CCN1CC2(CC1=O)CN(Cc1cnn(C)c1)CCN(C(=O)C(C)C)C2` (configuration not stated), the Percent Effect in assay [1] is -1.53%; in assay [2] it was -10.1%.

For `CC(NC(=O)N(C)Cc1ccsc1)c1ccc2c(c1)OCO2` (configuration not stated), the Percent Effect in assay [1] worked out at 1.79%; in assay [2], 28.8%.

As to `COCCNC(=O)Nc1ccc(F)c(C(N)=O)c1`, the figures for the Percent Effect in assay [1] and in assay [2] were 3.91% and -19.7%, respectively.

`CS(=O)(=O)NCCCN1CCCC1Cc1ccccc1` (configuration not stated): the Percent Effect was -3.08% in assay [1] and -0.572% in assay [2].

Consider `COc1ccc(OCCN(C)C(=O)NC(C)c2nncn2C)cc1` (configuration not stated), for which the Percent Effect in assay [1] was -1.96%; in assay [2] it was -14.8%.

Take `Cc1nnc(CN2CCN(CC(O)c3cccc(F)c3)CC2)n1C` (configuration not stated): the Percent Effect was -0.288% in assay [1] and 18.7% in assay [2].

On to `COCC1CN(Cc2cc(C)on2)Cc2cn(C)nc21` (configuration not stated), for which the Percent Effect was 1.83% in assay [1] and -2.41% in assay [2].

With `c1ccc(-c2nccc(CNCC3CCCN3c3cccnn3)n2)cc1` (configuration not stated), the Percent Effect was 0.1% in assay [1] and 11.8% in assay [2].

In the case of `Cc1ccc(-c2nc(CN3CCCC(Cn4cncn4)C3)no2)cc1` (configuration not stated), the Percent Effect is 1.64% in assay [1] and -11.2% in assay [2].

Turning to `CCc1cnc(N2CC3(CCN(C(=O)c4ccoc4)C3)C2)nc1`, the Percent Effect in assay [1] is -4.49%; in assay [2] it was -30.6%.

In the case of `O=C(COCc1nc(-c2ccncc2)no1)N1CCCCCC1`, the results for the Percent Effect in assay [1] and in assay [2] were 10.6% and -22.7%, respectively.

Turning to `O=C(c1ccc(F)cc1)N1CCN2C[C@H](OCc3ccccn3)C[C@H]2C1`, the Percent Effect is -1.3% in assay [1] and 10.7% in assay [2].

Turning to `COCCNC(=O)c1cc(S(=O)(=O)N2CCCCC2)cs1`, the results for the Percent Effect in assay [1] and in assay [2] were 0.21% and -0.342%, respectively.

On to `COCCN1CCC(NCc2cccnc2)C1` (configuration not stated), for which the values for the Percent Effect in assay [1] and in assay [2] were 4.4% and 15.8%, respectively.

For `CN(C)C(C(=O)N1CCCC1)c1ccccc1F` (configuration not stated), the Percent Effect in assay [1] is 3.9%; in assay [2], -23.9%.

With `COc1cccc(C2CCCN2Cc2nc3c(cnn3C)c(=O)[nH]2)c1` (configuration not stated), the Percent Effect is -4.03% in assay [1] and -6.96% in assay [2].

For the compound `CC(Cn1cccn1)NC(=O)NCc1cccnc1OC1CCCC1` (configuration not stated), the values for the Percent Effect in assay [1] and in assay [2] were -4.78% and -7.65%, respectively.

Take `O=C1CC(c2cccc(O)c2)c2c(c(C(=O)O)cn2-c2ccccc2)N1` (configuration not stated): the Percent Effect in assay [1] was 22.9%; in assay [2], -12.9%.

As for `O=C(C[C@@H]1COC[C@H]2CN(Cc3ccc(F)cc3)C[C@@H]12)N1CCOCC1`, the Percent Effect in assay [1] is 2.03%; in assay [2] it was -38.2%.

Regarding `CC1(NC(=O)Cc2csc(C(C)(C)C)n2)CCS(=O)(=O)C1` (configuration not stated), the Percent Effect was -6.9% in assay [1] and -10.1% in assay [2].

Regarding `Cc1cnc(N2CCn3cc(CNC(=O)CC4CC4)nc3C2)nc1`, the Percent Effect was 2.93% in assay [1] and -22.4% in assay [2].

Turning to `O=C(NCCNc1ccc(C(F)(F)F)cn1)c1ccc(Br)cc1F`, the Percent Effect in assay [1] is -0.778%; in assay [2], 38.5%.

Consider `Cc1ccc(NC2CCN(C(=O)COc3cccnc3)CC2)nn1`, for which the Percent Effect in assay [1] is -4.47%; in assay [2], -129%.

Turning to `NC(=O)CN1CCC(NC(=O)Nc2nccs2)CC1`, the Percent Effect was -4.06% in assay [1] and -29.4% in assay [2].

As for `O=C1[C@H]2CN(Cc3nccs3)C[C@H]2CN1c1ccsc1`, the Percent Effect in assay [1] came to 5%; in assay [2] it was 1.38%.

Consider `O=C(NCCN1CCC(c2cccs2)CC1)Nc1cccs1`, for which the values for the Percent Effect in assay [1] and in assay [2] were -7.93% and -125%, respectively.

As to `Cc1nccn1-c1cc(CNC(=O)CCNC(=O)C2CCCC2)ccn1`, the figures for the Percent Effect in assay [1] and in assay [2] were -2.19% and 1.23%, respectively.

Turning to `CN(Cc1nnc(-c2ccco2)o1)C1CCCN(c2cccnn2)C1` (configuration not stated), the values for the Percent Effect in assay [1] and in assay [2] were 0.611% and -78.7%, respectively.

Take `O=C(c1cnccn1)N1CCOCC2(CCN(C3CCOCC3)C2)C1` (configuration not stated): the Percent Effect in assay [1] is 3.28%; in assay [2] it was -36.9%.

Turning to `Clc1ccc2oc(C3CCN(Cc4cccnc4)CC3)nc2c1`, the figures for the Percent Effect in assay [1] and in assay [2] were 1.26% and -46.7%, respectively.

Consider `O=C(c1ncccn1)N1C[C@H]2CCC[C@@]2(COCc2ccncc2)C1`, for which the Percent Effect in assay [1] is -2.08%; in assay [2], -24.5%.

`Cc1ncccc1OC1(C(=O)NCCCN2CCOCC2)CCNCC1`: the Percent Effect was 1.19% in assay [1] and -8.28% in assay [2].

With `CCCNC(=O)Cn1nc(C(C)C)c2cnn(C(C)(C)C)c2c1=O`, the Percent Effect in assay [1] was -6.33%; in assay [2] it was 8.81%.

For `Cc1cnc(CN2CCCC2c2noc(C)n2)cn1` (configuration not stated), the Percent Effect in assay [1] was 0.514%; in assay [2], 4.6%.

With `O=C1COC2(CCN(Cc3cccs3)CC2)CN1c1ccccc1`, the Percent Effect in assay [1] was -2.62%; in assay [2] it was -22%.

Consider `Cc1cc(-c2cnc(NC3CC3)nc2-c2ccc(C)o2)on1`, for which the figures for the Percent Effect in assay [1] and in assay [2] were -2.52% and 0.454%, respectively.

For the compound `CC(C)(C)c1n[nH]cc1CN1CCc2nc3ccsc3c(=O)n2CC1`, the Percent Effect in assay [1] was -0.849%; in assay [2], 12.6%.

In the case of `Cc1nn(C)c(C)c1C1CCCN1C(=O)CCc1cscn1` (configuration not stated), the Percent Effect in assay [1] is -2.02%; in assay [2], 20.4%.

For `CN(CCCc1ccccc1)Cc1nc2c(cnn2C)c(=O)[nH]1`, the figures for the Percent Effect in assay [1] and in assay [2] were 1.38% and 28.4%, respectively.

Turning to `Cn1cc(C2CCCN2C(=O)CCCOc2ccc(F)cc2F)cn1` (configuration not stated), the figures for the Percent Effect in assay [1] and in assay [2] were -2.66% and 13.7%, respectively.

On to `Cn1cccc1C(CNC(=O)c1ccc(F)cc1F)N1CCCCCC1` (configuration not stated), for which the Percent Effect in assay [1] is 1.24%; in assay [2] it was -33.8%.

On to `CCc1nc(CN2CCCC(NCc3ncc(C(C)(C)C)o3)C2)no1` (configuration not stated), for which the Percent Effect in assay [1] was 5.85%; in assay [2] it was 2.13%.

Source of the values: ChEMBL document CHEMBL3988442, “University of Dundee, Small-Polar-MMV Screening Library” (2021).
